Compound activity deposited in PubChem by National Center for Advancing Translational Sciences (NCATS).
Vaccinia mCherry – inhibitors of vaccinia virus infection (mCherry reporter signal); AID 720579; Vaccinia virus mCherry reporter infection, fluorescence; Potency, µM (doses to about 36.5 µM), most hits filed as inhibitors; 310,000 compounds, 0.63% hits; calls by dose curve; tested in A549 cells; note: nearly all actives have a fitted effect of over 35% in size
MARV entry inh – blocks Marburg virus binding to or entry into cells | Marburg virus pseudotyped entry inhibition, cell reporter | Potency, µM (top dose mostly 37.8 µM), actives largely listed as inhibitors | 300,000 compounds, 1.8% hits; calls by dose curve; tested in HEK293 cells
VACV Venus inh – inhibitors of vaccinia virus (Venus reporter); Potency, µM (titrated, usually from 36.5 µM), actives largely listed as inhibitors; Vaccinia virus Venus reporter expression, fluorescence; 330,000 compounds, 0.46% hits; calls by dose curve; tested in A549 cells; note: nearly all actives have a fitted effect of over 30% in size
HCMV antiviral – inhibitors of human cytomegalovirus; HFF cells, HCMV-luciferase reporter, 72 h; active compounds read low; activity change, negative = inhibition, % at 57.5 µM; 410,000 compounds, 4.5% hits; in the data active = activity change below about -60%; inconclusive = no clear call, values can overlap the other calls; inactive = above about -39%
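Two-dose cell screen: HFF monolayers treated with compounds and infected with luciferase-expressing HCMV at 1 PFU/cell, 72 h at 37C, then lysed for luciferase measurement.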
FMDV inh – blocks foot and mouth disease virus | FMDV antiviral cell-based qHTS | Potency, µM (titrated, usually from 57.9 µM), actives largely listed as inhibitors | 410,000 compounds, 1.2% hits | AID 1159524; calls by dose curve; tested in HEK293T cells; note: read-out not given here; nearly all actives have a fitted effect of over 45% in size
LASV entry inh – Lassa virus entry inhibition. Lassa virus pseudotype entry inhibition, cell reporter. AID 540256. 300,000 compounds, 1.2% hits. Potency, µM (top dose mostly 37.9 µM), actives largely listed as inhibitors; calls by dose curve; tested in HEK293 cells; note: nearly all actives have a fitted effect of over 50% in size
Numbers stand for hits; . = inactive; ? = inconclusive; / = not tested or not shown. An excerpt weighted towards active compounds, which were near 6.5% of everything screened.

SMILES	Vaccinia mCherry	MARV entry inh	VACV Venus inh	HCMV antiviral	FMDV inh	LASV entry inh
Cc1ccc(Cl)cc1-c1cc(C(=O)NCc2cc(C(F)(F)F)cc(C(F)(F)F)c2)[nH]n1	.	/	?	.	40µM	/
CCNC(=S)NC1CC2CCC(C1)N2Cc1ccccc1 (stereo not given)	.	0.92µM	.	.	/	.
CCOC(=O)N1CCN(C(=O)c2ccc(CSc3ccc(Cl)cc3)cc2)CC1	.	?	.	-71	25µM	?
Cc1nnc(SCc2ccc([N+](=O)[O-])cc2)[nH]c1=O	.	.	.	?	.	.
Cc1ccc(NC(=O)C2CCC(CNS(=O)(=O)c3csc(C(N)=O)c3)CC2)cc1Cl (stereo not given)	.	/	.	.	.	.
CCOC(=O)N1CCN(CC(=O)Nc2c(C(=O)OC)[nH]c3cc(C)ccc23)CC1	/	.	/	.	?	.
Cc1oc2ccc(O)c(CN(C)C)c2c1C(=O)c1ccccc1	.	11µM	.	.	.	?
CS(=O)(=O)N1CCN(c2ccc(NC(=O)c3ccc([N+](=O)[O-])o3)cc2)CC1	/	.	/	-101	.	.
COC(=O)[C@@]1(Cc2ccc(OC)cc2)[C@@H]2C(=CC(=O)[C@H]2CC(=O)C(=O)N2CCCC2)CN1C(=O)c1ccccc1	?	?	.	/	16µM	?
CC1(C)Cc2c(ccc3ccccc23)C(c2cc3ccccc3oc2=O)=N1	/	5.8µM	/	.	.	13µM
COc1ccc(C(CNC(=O)C(CCSC)NC(=O)c2ccccc2OC)N2CCCCC2)cc1 (stereo not given)	.	.	.	.	.	.
Cc1ccc(C)c(NC(=S)N/N=C2/CCCCc3ccccc32)c1	.	?	.	-71	.	?
CCS(=O)(=O)c1oc(-c2ccc(F)cc2)nc1S(=O)(=O)c1ccc(Br)cc1	.	?	?	-99	14µM	?
COc1ccc(Br)cc1/C=N/NC(=O)C[n+]1ccccc1	/	/	/	.	.	/
CCOc1ccc(CCNC(=O)CS(=O)(=O)Cc2nc(-c3ccccc3F)oc2C)cc1	.	?	.	-66	.	.
COc1ccc(NC(=O)CNC(=O)c2ccco2)cc1	.	.	.	.	.	?
CC(=O)N1c2c(cc(Br)cc2S(=O)(=O)N2CCN(c3ccccc3F)CC2)CC1C (stereo not given)	.	?	.	-67.2	?	/
CN(c1ccccc1)S(=O)(=O)c1cccc(C(=O)Nc2nccs2)c1	.	/	.	?	.	/
CC(C(=O)c1ccccc1)[n+]1ccc(Cl)c2ccc(Cl)cc21 (stereo not given)	.	/	.	/	/	/
CCn1cc([N+](=O)[O-])c(C(=O)Nc2ccn(Cc3ccccc3)n2)n1	.	.	.	-74	.	.
CN(/N=C/c1ccc([N+](=O)[O-])o1)c1ccccc1	.	.	.	-78	.	.
c1ccc(-c2nc(-c3ccccn3)no2)cc1	.	?	.	.	13µM	?
CCc1ccc(-n2c(=O)c3c4c(sc3n(CC(=O)N3CCCCC3CC)c2=O)CCC4)cc1 (stereo not given)	.	?	.	.	?	.
O=C(NC1CC1)c1ccc2nc(-c3ccco3)c(-c3ccco3)nc2c1	.	/	.	/	/	/
Cc1cc(C)cc(C(=O)n2nc(C)c(S(=O)(=O)N3CCCCCC3)c2C)c1	.	/	.	.	.	.
SMILES	Vaccinia mCherry	MARV entry inh	VACV Venus inh	HCMV antiviral	FMDV inh	LASV entry inh
COC(=O)c1cn([C@@H]2C[C@@H](C(=O)N3CCCCCC3)N(Cc3cc4ccccc4s3)C2)nn1	.	/	.	/	.	/
CCOc1ccc(CCn2c3c(c(=O)[nH]c2=O)C(NC(=O)c2ccccc2)(C(F)(F)F)C(=O)N3)cc1OCC (stereo not given)	.	.	.	.	.	.
CC(C)C[C@@H](CN1CCCC1CN1C(=S)NC[C@@H]1Cc1ccc(O)cc1)N1C[C@H](Cc2ccc(O)cc2)N(CCc2ccccc2)C1=S (stereo not given in full)	.	/	10µM	-95	.	/
CCO[C@H]1OC(C(=O)N2CCN(Cc3ccccc3)CC2)=C[C@@H](c2coc3ccccc3c2=O)[C@@H]1CCCO	.	/	.	.	.	/
S=C(c1c[nH]c2ccc(Br)cc12)N1CCOCC1	/	/	/	-71.8	.	/
COc1cccc(Cc2nc3ccccc3nc2SCC(=O)Nc2ccccc2F)c1	.	/	.	.	.	.
CC(=O)Nc1ccc(OCC(=O)N2CCC(Cc3ccccc3)CC2)cc1	.	.	.	.	?	.
CCOC(=O)N[C@@]1(C(F)(F)F)C(=O)NC(C)=C1C#N	/	.	/	/	/	/
Cn1cc(C(=O)Cc2ccccc2)c2ccccc21	.	.	.	-67	.	.
COc1cccc(C2c3c(-c4ccccc4O)n[nH]c3C(=O)N2CCc2ccc(OC)c(OC)c2)c1 (stereo not given)	.	7.1µM	.	.	.	?
CCOC(=O)C1(CCCc2ccccc2)CCN(C(=O)c2cncs2)CC1	.	.	.	.	.	?
O=c1cc(-c2ccccc2F)oc2ccccc12	/	.	/	.	.	.
CN(C)c1ccc2cc3c(c(S(=O)(=O)c4ccccc4)c2c1)CCC3	/	/	/	.	/	/
CCC(=O)c1ccc(OCC(O)CN(CCc2ccccc2)Cc2ccccc2)cc1 (stereo not given)	?	?	?	.	/	16µM
c1ccc(-c2nnsc2-c2ncc[nH]2)cc1	.	?	.	.	.	.
O=C1CC(CC(=O)N2CC3CCCC2C3)(c2cccc(F)c2)C(=O)N1Cc1cccnc1 (stereo not given)	.	/	.	/	.	/
COc1ccc(-c2csc(NC(=O)c3c(C)noc3C)n2)cc1F	.	?	.	.	39.8µM	.
C=CCn1c(=O)c2ccccc2n2nnc(C(=O)OCC)c12	.	.	.	-63	.	.
CS(=O)(=O)c1oc(-c2ccc(F)cc2)nc1S(=O)(=O)c1ccc(Cl)cc1	?	.	?	-96	25µM	?
Cc1cc(C(=O)COC(=O)c2n[nH]c3ccccc23)c(C)n1CC1CCCO1 (stereo not given)	.	7.08µM	.	.	?	?
CCOc1ccc(NCc2cccn2-c2nnc(N3CCC(C(=O)NCCCN4CCCCC4C)CC3)s2)cc1 (stereo not given)	/	/	/	-66	.	/
C=Cc1ccc(Cn2c(C(=O)O)c(CNCc3cccs3)c3ccc(C)cc32)cc1	.	/	.	.	.	?
O=C(C1CCC(C(=O)N2CCCCC2)CC1)N1CCCCC1 (stereo not given)	/	?	.	-60.6	.	.
CC1(C(=O)Nc2ccc3nc[nH]c3c2)CCN1C(=O)Cc1ccc(-c2ccccc2)cc1 (stereo not given)	.	/	.	?	31.6µM	/
O=C(N/N=C/c1cc(Br)c(Br)s1)c1ccncc1	?	?	?	-90	.	10µM
